# Reference: ChEMBL document CHEMBL1961873, “Compounds: GSK PKIS; Assays: Nanosyn kinase panel” (2012)
# Target: RAC-beta serine/threonine-protein kinase (Homo sapiens) (UniProt P31751)
# Conditions: at 1 µM
# RAC-beta serine/threonine-protein kinase (Homo sapiens), sequence (P31751 whole entry): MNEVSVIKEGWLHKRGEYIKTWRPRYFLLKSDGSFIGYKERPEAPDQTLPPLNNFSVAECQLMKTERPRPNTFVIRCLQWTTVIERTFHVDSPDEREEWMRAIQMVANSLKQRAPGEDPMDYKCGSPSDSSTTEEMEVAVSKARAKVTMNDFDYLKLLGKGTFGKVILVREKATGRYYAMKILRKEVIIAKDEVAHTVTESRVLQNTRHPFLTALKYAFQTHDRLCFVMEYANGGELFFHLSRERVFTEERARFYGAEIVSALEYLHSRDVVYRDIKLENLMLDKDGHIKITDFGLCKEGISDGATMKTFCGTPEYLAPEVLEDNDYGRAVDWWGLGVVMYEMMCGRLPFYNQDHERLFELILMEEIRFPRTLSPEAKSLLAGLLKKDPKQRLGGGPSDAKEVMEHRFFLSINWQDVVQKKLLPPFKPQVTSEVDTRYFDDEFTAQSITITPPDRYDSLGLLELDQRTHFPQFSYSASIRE
row,Structure (SMILES),inhibition
1,NC(=O)Cc1ccccc1Oc1nccc(-c2c(-c3ccc(F)cc3)ncn2C2CCNCC2)n1,0.29%
2,NS(=O)(=O)c1ccc(Nc2cc(-c3ccc(O)c(F)c3)n[nH]2)cc1,-1.69%
3,Clc1ccc(CNc2nccc(-c3cnn4ncccc34)n2)cc1,-0.27%
4,COc1ccc2cc(-c3c(-c4ccncc4)nc(-c4ccc([S+](C)[O-])cc4C)n3C)ccc2c1 (centres undefined),-0.29%
5,NS(=O)(=O)c1ccc(N/N=C2\C(=O)Nc3ccc(-c4cnco4)cc32)cc1,-1.8%
6,O=C1Nc2ccccc2/C1=C/Nc1ccc(-n2cncn2)cc1,0.9%
7,Fc1ccc(-c2ncn(C3CCNCC3)c2-c2ccnc(Oc3ccc(Oc4ccccc4)cc3)n2)cc1,1.51%
8,COc1cc2ncn(-c3cc(OCc4ccccc4C(F)(F)F)c(C(C)=O)s3)c2cc1OC,1.16%
9,CN(C)CCOc1ccc(-c2cc(-c3ccc4c(c3)CCC4=NO)c(-c3ccncc3)o2)cc1,-0.42%
10,Cc1ccc(NC(=O)c2ccoc2)cc1-c1ccc(C(=O)NCC2CC2)cc1,1.23%
11,O=C(Nc1n[nH]c2nc(-c3ccc(O)cc3)c(Br)cc12)C1CC1,3.12%
12,COc1cc(N2CCN(C(C)C)CC2)ccc1Nc1nc(Nc2ccc(F)cc2C(=O)NC[C@@H](O)CO)c2cc[nH]c2n1,-1.3%
13,COc1ccc2cc(-c3c(-c4ccncc4)nc(-c4ccc(S(C)(=O)=O)cc4C)n3C)ccc2c1,2.26%
14,CCN(CC)Cc1ccc(Nc2nccc(-c3cnn4ncccc34)n2)cc1,-2.22%
15,c1ccc(Oc2ccc(Nc3ncc(-c4ccccc4)o3)cc2)cc1,0.15%
16,CCc1cccc(CC)c1/C=C/c1cncc(C(=O)NC)c1,1.3%
17,NC(=O)c1cc(-c2ccc(F)cc2)cc(-c2ccncc2)c1N,2.01%

row,Structure (SMILES),inhibition
1,COc1cc(Nc2ncc3c(C)nc(-c4cccc(Oc5ccccc5)c4)n3n2)cc(OC)c1OC,1.85%
2,C[C@@H](Oc1cc(-n2cnc3ccc(OC4CCN(C)CC4)cc32)sc1C(N)=O)c1ccccc1Cl,-2.31%
3,CN(c1ccc(NC(=O)Nc2c(Cl)cccc2Cl)cc1)c1ccnc(Nc2cccc(CS(C)(=O)=O)c2)n1,2.1%
4,Cc1ccc(C(=O)NC2CCC2)cc1-c1ccc(C(=O)NCC2CC2)cc1,1.6%
5,COc1ccc2ncn(-c3cc(O[C@H](C)c4ccccc4Cl)c(C(N)=O)s3)c2c1,-2.8%
6,CCC(=O)Nc1ccc(C)c(-c2ccc(C(=O)NCC3CC3)cc2)c1,1.7%
7,CCS(=O)(=O)c1ccc(OC)c(Nc2ncc(-c3ccccc3Cl)o2)c1,0.16%
8,Fc1ccc(-c2c(-c3ccncc3)nc3n2CCS3)cc1,-1.63%
9,COC(=O)Nc1nc2ccc(Sc3ccc(NC(=O)Nc4cc(C(F)(F)F)ccc4F)cc3)cc2[nH]1,-0.51%
10,O=C(Nc1n[nH]c2cc(-c3cc(F)ccc3F)ccc12)C1CC1,1.89%
11,CS(=O)(=O)CCNCc1cc(-c2cc3c(Nc4ccc(OCc5cccc(F)c5)c(Cl)c4)ncnc3s2)cs1,1.93%
12,CCc1nccc2c1nc(-c1nonc1N)n2CC,1.71%
13,COc1cc(C)c(N(C)C(=O)CN(C)C)cc1Nc1nc(Nc2cccc(F)c2C(N)=O)c2cc[nH]c2n1,-2.1%
14,Nc1nccc(-c2c(-c3ccc(F)cc3)ncn2C2CCC(O)CC2)n1 (centres undefined),-1.44%
15,O=C1NC(=O)C(c2cccc(Cl)c2)=C1Nc1ccc(Cl)c(C(=O)O)c1,0.7%
16,CN(C)CCCNc1nccc(-c2c(-c3ccc(F)cc3)nn3cc(C(F)(F)F)ccc23)n1,-3.03%
17,Fc1ccc(-c2nc3n(c2-c2ccncc2)CCS3)cc1,-1.83%
